# Source: PubChem BioAssay AID1159580 (chemical genetic matrix, 2015)
# Screen size: about 5,500 compounds; about 2,000 (36%) were called active. Inconclusive results (about 18%) are left out. Some of the results follow. Unmarked numbers belong to inactive results. No stated cut-off is given here; in the data, active means normalized growth mostly below about 0.91 (no sharp cut-off); inconclusive means no clear call, values can overlap the other calls; inactive means mostly above about 0.92.
# Assay: chemical genetic growth profiling, strain panel (AID 1159580);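 further: tested at 20 µM; growth read once vehicle control cultures reached saturation at 30 °C; 1 = growth at the plate median or of vehicle wells; lower values mean less growth of the strain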
# Conditions: growth OD
# [1] = S. cerevisiae deletion strains, locus YAL013W, strain DEP1, active compounds read low
# [2] = S. cerevisiae deletion strains, locus YDR150W, strain NUM1, active compounds read low
# [3] = S. cerevisiae deletion strains, locus YGR078C, strain PAC10, active compounds read low
# [4] = S. cerevisiae deletion strains, locus YGR229C, strain SMI1, active compounds read low
# [5] = S. cerevisiae deletion strains, locus YHR030C, strain SLT2, active compounds read low
# [6] = S. cerevisiae deletion strains, locus YJL095W, strain BCK1, active compounds read low
# [7] = S. cerevisiae deletion strains, locus YJR075W, strain HOC1, active compounds read low
# [8] = S. cerevisiae deletion strains, locus YMR263W, strain SAP30, active compounds read low
# [9] = S. cerevisiae deletion strains, locus YMR307W, strain GAS1, active compounds read low
# [10] = S. cerevisiae deletion strains, locus YNL128W, strain TEP1, active compounds read low
# [11] = S. cerevisiae deletion strains, locus YNL153C, strain GIM3, active compounds read low
# [12] = S. cerevisiae deletion strains, locus YNL322C, strain KRE1, active compounds read low
# [13] = S. cerevisiae deletion strains, locus YPL055C, strain LGE1, active compounds read low
# [14] = S. cerevisiae deletion strains, locus YPL241C, strain CIN2, active compounds read low
# [15] = S. cerevisiae deletion strains, locus YAL040C, strain CLN3, active compounds read low
# [16] = S. cerevisiae deletion strains, locus YCL061C, strain MRC1 (second series), active compounds read low
# [17] = S. cerevisiae deletion strains, locus YDR363W, strain ESC2, active compounds read low
# [18] = S. cerevisiae deletion strains, locus YER002W, strain NOP16, active compounds read low
# [19] = S. cerevisiae deletion strains, locus YHR079C, strain IRE1, active compounds read low
# [20] = S. cerevisiae deletion strains, locus YJR066W, strain TOR1, active compounds read low
# [21] = S. cerevisiae deletion strains, locus YLR113W, strain HOG1, active compounds read low
# [22] = S. cerevisiae deletion strains, locus YNL175C, strain NOP13, active compounds read low
# [23] = S. cerevisiae deletion strains, locus YNL183C, strain NPR1, active compounds read low
# [24] = S. cerevisiae deletion strains, locus YNL197C, strain WHI3, active compounds read low
# [25] = S. cerevisiae deletion strains, locus YNL224C, strain SQS1, active compounds read low
# [26] = S. cerevisiae deletion strains, locus YOR083W, strain WHI5 (second series), active compounds read low
# [27] = S. cerevisiae deletion strains, locus YOR231W, strain MKK1, active compounds read low
# [28] = S. cerevisiae deletion strains, locus YPL256C, strain CLN2, active compounds read low
smiles,measurement,setting,value
CC(=O)c1c(O)c(C)c(O)c2c1oc1c(C(C)=O)c(O)c(C)c(O)c12,normalized growth,[1],1
same,normalized growth,"S. cerevisiae deletion strains, locus YBR021W, strain FUR4, active compounds read low",0.991
same,normalized growth,"S. cerevisiae deletion strains, locus YBR229C, strain ROT2, active compounds read low",0.981
same,normalized growth,"S. cerevisiae deletion strains, locus YCL029C, strain bik1, active compounds read low",0.961
same,normalized growth,"S. cerevisiae deletion strains, locus YDL035C, strain GPR1, active compounds read low",0.942
same,normalized growth,"S. cerevisiae deletion strains, locus YDL074C, strain BRE1, active compounds read low",0.963
same,normalized growth,"S. cerevisiae deletion strains, locus YDL101C, strain DUN1, active compounds read low",0.98
same,normalized growth,"S. cerevisiae deletion strains, locus YDL134C, strain PPH21, active compounds read low",0.981
same,normalized growth,"S. cerevisiae deletion strains, locus YDL192W, strain arf1, active compounds read low",0.934
same,normalized growth,"S. cerevisiae deletion strains, locus YDR101C, strain arx1, active compounds read low",0.918 (active)
same,normalized growth,[2],0.988
same,normalized growth,"S. cerevisiae deletion strains, locus YDR162C, strain NBP2, active compounds read low",0.979
same,normalized growth,"S. cerevisiae deletion strains, locus YDR318W, strain mcm21, active compounds read low",0.934
same,normalized growth,"S. cerevisiae deletion strains, locus YDR388W, active compounds read low",0.966
same,normalized growth,"S. cerevisiae deletion strains, locus YDR502C, strain sam2, active compounds read low",0.91 (active)
same,normalized growth,"S. cerevisiae deletion strains, locus YEL061C, strain CIN8, active compounds read low",0.98
same,normalized growth,"S. cerevisiae deletion strains, locus YER110C, active compounds read low",0.976
same,normalized growth,"S. cerevisiae deletion strains, locus YER155C, strain BEM2, active compounds read low",0.973
same,normalized growth,"S. cerevisiae deletion strains, locus YER167W, strain BCK2, active compounds read low",0.963
same,normalized growth,"S. cerevisiae deletion strains, locus YGL078C, strain dbp3, active compounds read low",0.987
same,normalized growth,"S. cerevisiae deletion strains, locus YGL086W, strain mad1, active compounds read low",0.993
same,normalized growth,"S. cerevisiae deletion strains, locus YGL248W, strain PDE1, active compounds read low",0.973
same,normalized growth,[3],0.943
same,normalized growth,"S. cerevisiae deletion strains, locus YGR135W, strain pre9, active compounds read low",0.954
same,normalized growth,[4],0.901
same,normalized growth,"S. cerevisiae deletion strains, locus YGR252W, strain gcn5, active compounds read low",0.906
same,normalized growth,[5],0.961
same,normalized growth,"S. cerevisiae deletion strains, locus YHR079C, strain IRE1 (second series), active compounds read low",0.953
same,normalized growth,"S. cerevisiae deletion strains, locus YHR094C, strain hxt1, active compounds read low",0.978
same,normalized growth,"S. cerevisiae deletion strains, locus YHR129C, strain ARP1, active compounds read low",0.975
same,normalized growth,"S. cerevisiae deletion strains, locus YHR200W, strain rpn10, active compounds read low",0.938
same,normalized growth,"S. cerevisiae deletion strains, locus YIL066C, strain RNR3, active compounds read low",0.924
same,normalized growth,"S. cerevisiae deletion strains, locus YIL073C, strain SPO22, active compounds read low",0.942
same,normalized growth,"S. cerevisiae deletion strains, locus YIL125W, strain kgd1, active compounds read low",0.983
same,normalized growth,"S. cerevisiae deletion strains, locus YIR030C, strain dcg1, active compounds read low",0.952
same,normalized growth,[6],0.909
same,normalized growth,"S. cerevisiae deletion strains, locus YJL134W, strain LCB3, active compounds read low",0.977
same,normalized growth,"S. cerevisiae deletion strains, locus YJL168C, strain set2, active compounds read low",0.968
same,normalized growth,"S. cerevisiae deletion strains, locus YJL187C, strain SWE1 (second series), active compounds read low",0.944
same,normalized growth,"S. cerevisiae deletion strains, locus YJR043C, strain POL32, active compounds read low",0.926
same,normalized growth,[7],0.974
same,normalized growth,"S. cerevisiae deletion strains, locus YKL009W, strain mrt4, active compounds read low",0.944
same,normalized growth,"S. cerevisiae deletion strains, locus YKL068W, active compounds read low",0.995
same,normalized growth,"S. cerevisiae deletion strains, locus YKL085W, strain MDH1 (second series), active compounds read low",0.982
same,normalized growth,"S. cerevisiae deletion strains, locus YKL085W, strain MDH1, active compounds read low",0.982
same,normalized growth,"S. cerevisiae deletion strains, locus YKL190W, strain CNB1, active compounds read low",0.988
same,normalized growth,"S. cerevisiae deletion strains, locus YKR001C, strain vps1, active compounds read low",0.638 (active)
same,normalized growth,"S. cerevisiae deletion strains, locus YLR039C, strain RIC1, active compounds read low",0.722
same,normalized growth,"S. cerevisiae deletion strains, locus YLR058C, strain SHM2, active compounds read low",0.966
same,normalized growth,"S. cerevisiae deletion strains, locus YLR102C, strain apc9, active compounds read low",0.979
same,normalized growth,"S. cerevisiae deletion strains, locus YLR262C, strain YPT6, active compounds read low",0.827
same,normalized growth,"S. cerevisiae deletion strains, locus YLR268W, strain sec22, active compounds read low",0.906
same,normalized growth,"S. cerevisiae deletion strains, locus YLR330W, strain CHS5, active compounds read low",0.983
same,normalized growth,"S. cerevisiae deletion strains, locus YLR342W, strain FKS1 (second series), active compounds read low",0.882
same,normalized growth,"S. cerevisiae deletion strains, locus YLR371W, strain rom2, active compounds read low",0.979
same,normalized growth,"S. cerevisiae deletion strains, locus YLR418C, strain cdc73, active compounds read low",0.9
same,normalized growth,"S. cerevisiae deletion strains, locus YML016C, strain PPZ1, active compounds read low",0.975
same,normalized growth,"S. cerevisiae deletion strains, locus YML032C, strain rad52, active compounds read low",0.891 (active)
same,normalized growth,"S. cerevisiae deletion strains, locus YML124C, strain tub3, active compounds read low",0.964
same,normalized growth,"S. cerevisiae deletion strains, locus YMR078C, strain ctf18, active compounds read low",0.966
same,normalized growth,"S. cerevisiae deletion strains, locus YMR223W, strain ubp8, active compounds read low",0.921
same,normalized growth,[8],0.957
same,normalized growth,[9],0.901
same,normalized growth,"S. cerevisiae deletion strains, locus YNL067W, strain RPL9B, active compounds read low",0.961
same,normalized growth,[10],0.972
same,normalized growth,[11],0.986
same,normalized growth,"S. cerevisiae deletion strains, locus YNL233W, strain BNI4, active compounds read low",0.943
same,normalized growth,"S. cerevisiae deletion strains, locus YNL250W, strain rad50, active compounds read low",0.977
same,normalized growth,"S. cerevisiae deletion strains, locus YNL271C, strain bni1, active compounds read low",0.985
same,normalized growth,"S. cerevisiae deletion strains, locus YNL298W, strain CLA4, active compounds read low",0.958
same,normalized growth,"S. cerevisiae deletion strains, locus YNL307C, strain MCK1, active compounds read low",0.941
same,normalized growth,[12],0.989
same,normalized growth,"S. cerevisiae deletion strains, locus YNR052C, strain pop2, active compounds read low",0.852 (active)
same,normalized growth,"S. cerevisiae deletion strains, locus YOL006C, strain TOP1, active compounds read low",0.921
same,normalized growth,"S. cerevisiae deletion strains, locus YOL012C, strain htz1",0.749
same,normalized growth,"S. cerevisiae deletion strains, locus YOL147C, strain pex11, active compounds read low",0.958
same,normalized growth,"S. cerevisiae deletion strains, locus YOR061W, strain CKA2, active compounds read low",0.963
same,normalized growth,"S. cerevisiae deletion strains, locus YOR069W, strain VPS5, active compounds read low",0.988
same,normalized growth,"S. cerevisiae deletion strains, locus YOR136W, strain idh2, active compounds read low",0.967
same,normalized growth,"S. cerevisiae deletion strains, locus YOR144C, strain elg1, active compounds read low",0.971
same,normalized growth,"S. cerevisiae deletion strains, locus YOR184W, strain ser1, active compounds read low",0.88
same,normalized growth,"S. cerevisiae deletion strains, locus YOR316C, strain cot1, active compounds read low",0.972
same,normalized growth,[13],0.95
same,normalized growth,[14],0.962
same,normalized growth,"S. cerevisiae deletion strains, locus YPR119W, strain clb2, active compounds read low",0.971
same,normalized growth,"S. cerevisiae deletion strains, locus YPR141C, strain kar3, active compounds read low",0.985
same,normalized growth,"S. cerevisiae deletion strains, locus YPR163C, strain tif3, active compounds read low",0.98
same,normalized growth,"S. cerevisiae deletion strains, locus YPR167C, strain met16, active compounds read low",0.974
same,normalized growth,"S. cerevisiae deletion strains, strain wtn01, active compounds read low",0.932
same,normalized growth,"S. cerevisiae strains, strain wild type, active compounds read low",0.954
Nc1nc2ccc(OC(F)(F)F)cc2s1,normalized growth,[1],0.937
same,normalized growth,[15],0.985
same,normalized growth,[16],0.979
same,normalized growth,[2],0.954
same,normalized growth,[17],0.943
same,normalized growth,[18],0.979
same,normalized growth,[5],1.02
same,normalized growth,[19],1.02
same,normalized growth,[6],0.961
same,normalized growth,[20],0.956
same,normalized growth,[7],0.918
same,normalized growth,[21],0.94
same,normalized growth,[8],0.988
same,normalized growth,[9],0.856 (active)
same,normalized growth,[22],0.975
same,normalized growth,[23],0.944
same,normalized growth,[24],0.988
same,normalized growth,[25],0.979
same,normalized growth,[26],0.938
same,normalized growth,[27],0.999
same,normalized growth,[13],0.829 (active)
same,normalized growth,[28],1.02
O=C(O)c1nn(Cc2ccc(Cl)cc2Cl)c2ccccc12,normalized growth,[1],1
same,normalized growth,[15],1.05
same,normalized growth,[16],0.99
same,normalized growth,[2],1.02
same,normalized growth,[17],0.972
same,normalized growth,[18],0.956
same,normalized growth,[4],1.03
same,normalized growth,[7],1.02
same,normalized growth,[8],1
same,normalized growth,[10],0.969
same,normalized growth,[11],1.02
same,normalized growth,[22],0.935
same,normalized growth,[24],0.964
same,normalized growth,[25],0.996
same,normalized growth,[12],0.998
same,normalized growth,[26],0.994
OCc1ccc(-c2nn(Cc3ccccc3)c3ccccc23)o1,normalized growth,[1],0.925
same,normalized growth,[15],1.06
same,normalized growth,[16],1
same,normalized growth,[2],1.02
same,normalized growth,[17],1.01
same,normalized growth,[18],0.988
same,normalized growth,[3],0.986
same,normalized growth,[4],0.841 (active)
same,normalized growth,[8],0.991
same,normalized growth,[22],0.977
same,normalized growth,[24],0.972
same,normalized growth,[25],0.981
same,normalized growth,[26],0.95
same,normalized growth,[14],1.02
CN(C)CCCOc1nn(Cc2ccccc2)c2ccccc12,normalized growth,[5],0.972
same,normalized growth,[19],0.968
same,normalized growth,[6],0.979
same,normalized growth,[20],0.954
same,normalized growth,[21],0.956
same,normalized growth,[23],0.922
same,normalized growth,[27],0.967
same,normalized growth,[28],0.991
